The values that follow come from PubChem BioAssay (NCI).

The structures appear in SMILES notation. The panel holds about 83,000 compounds, 20% with a hit somewhere; the sample as a whole holds those more often.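 Cell lines were cultured in 96-well plates, exposed to a single compound concentration, and assessed for percent growth 48 hours later.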 Unmarked numbers belong to inactive results. Activity calls are given as the source filed them. The calls were made as follows: active = growth percent below 10; inactive = the rest.

The test deals with HOP-62 NSCLC. The test is described as follows: NCI-60 one-dose screen, 48 h (100 = growth as untreated, 0 = no growth, -100 = all killed). The settings on record: 10 µM unless noted.
On to `Oc1c(N=Nc2nn[nH]n2)ccc2ccccc12`, for which the growth was 85.4%.

`CCN1CCN(c2nc(NNC(=O)Cc3ccccc3)nc(N3CCN(C(c4ccccc4)c4ccccc4)CC3)n2)CC1`: the growth was 74.5%.

For `COc1cc(-c2nnc(-c3nc(-c4cc(OC)c(OC)c(OC)c4)n4ccccc34)o2)ccc1N`, the growth was 89%.

Consider `CCOc1cc(/C=C/C(=O)CC(=O)/C=C/c2ccc(OC(=O)CNCCN(CC)CC)c(OCC)c2)ccc1OC(=O)CNCCN(CC)CC`, for which the growth was -32.1% (active).

As to `Nc1ccc2c(c1Br)Cc1ccccc1-2`, the growth was 97.8%.

On to `CCOC(=O)C1=CCC(n2cc(C)c(=O)[nH]c2=O)O1` (stereo not drawn), for which the growth is 104%.

Take `CCCCCN(CCCCC)CCCNc1c2c(nc3ccc(Cl)cc13)CCCC2`: the growth was 44.3%.

As for `COc1ccc(-c2nnc3c4[nH]cnc4ncn23)c(OC)c1`, the growth was 25.8%.

For the compound `O=C(Nc1nn2c(-c3cc(C(F)(F)F)cc(C(F)(F)F)c3)nnc2s1)C1CCCC1`, the growth is 8.91% (active).

For `COc1ccc(N2CCN(CC(=O)N3CCN(c4nnc(-c5ccc(Cl)cc5)c(-c5ccc(Cl)cc5)n4)CC3)CC2)cc1`, the growth was 93.3%.

`O=C(O)c1ccc2cccnc2c1O`: the growth is 13.6%.

In the case of `COC(=O)[C@H]1[C@H]2C[C@@H]3c4[nH]c5cc(OC)ccc5c4CCN3C[C@H]2C[C@@H](OC(=O)/C=C/c2cc(OC)c(OC)c(OC)c2)[C@@H]1OC`, the growth is 61.6%.

For `COc1ccc2nc(-c3ccc(Cl)cc3)cc(-c3nnc(SCC(=O)Nc4ccc(C(C)=O)cc4)n3-c3ccccc3)c2c1`, the growth is 100%.
